# Shown are actives, neighbours in structure and some others; about 3.2% of the full set was active somewhere.
# PGC1a acetyl inh – PGC1a acetylation modulation, inhibitor mode; U2OS PGC1a acetylation, AlphaScreen anti-acetyl-lysine; with virally co-expressed GCN5 acetyltransferase; inhibition, % at 15.6 µM; 0.17% of 350,000 active; AID 651687;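 active = every replicate shows inhibition of at least 40%; inconclusive = mean inhibition at least 40% but some replicate below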
# INS-1E GSIS act – primary screen for activators of insulin secretion dependent on glucose, INS-1E cells, GLuc reporter luminescence. activation, % at 16.6 µM. AID 743287. INS-1E GLuc reporter insulin secretion, 2-3 h. 0.61% of 370,000 active;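 active = lowest replicate activation of at least 40%, so every replicate reaches that level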
# Ecoli rRNA inh – inhibitors of bacterial rRNA selective over humanized ribosomes | 1.6% of 350,000 active | E. coli WT GFP vs humanized-ribosome RFP mutants, fluorescence, 24 h; hits give low values; DMSO median 0, no signal -100 | GFP signal change (wild-type ribosome), % (test concentration not listed);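 active = significant combined selectivity score with lowered wild-type GFP, culture density cut under 30%, mutant RFP and density less affected; inactive = any of these conditions unmet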
# CaV13 ICDI inh – Disruptors of the CACNA1D IQ motif to Ca2+-dependent inactivation inhibitor domain association, primary screening, Förster resonance energy transfer in intact living …; HEK cells, CFP/YFP FRET ICDI-IQ, plate reader, 10 min; percent FRET-ratio fall versus neutral wells; inhibition, % at 12.3 µM; 0.098% of 340,000 active; AID 743397;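 active = mean replicate inhibition of at least 30% and at least 1% of replicates passing that level; inconclusive = only one of the two criteria is met; inactive = neither criterion is met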
# DENV2 CPE – DENV2-induced cell death inhibition. DENV2-infected cells, cytopathic effect rescue, plate reader. CPE inhibition, % at 9.99 µM. 1.7% of 350,000 active. AID 651640; in the data active = CPE inhibition above about 20%, passing the limit was not always enough; inconclusive = no clear call, values can overlap the other calls; tested in BHK-21 cells
# ERAP1 HTS inh – ERAP1 (human) enzyme inhibition | Q9NZ08 | recombinant ERAP1, Leu-AMC fluorescence, 60 min | inhibition, % at 10.7 µM | 0.15% of 340,000 active | AID 652197;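 active = mean replicate inhibition of at least 30%, or all replicates individually reaching that 30% level; inactive = mean below 30% and not every replicate reaching it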
# Target sequence (Q9NZ08 whole entry, looked up): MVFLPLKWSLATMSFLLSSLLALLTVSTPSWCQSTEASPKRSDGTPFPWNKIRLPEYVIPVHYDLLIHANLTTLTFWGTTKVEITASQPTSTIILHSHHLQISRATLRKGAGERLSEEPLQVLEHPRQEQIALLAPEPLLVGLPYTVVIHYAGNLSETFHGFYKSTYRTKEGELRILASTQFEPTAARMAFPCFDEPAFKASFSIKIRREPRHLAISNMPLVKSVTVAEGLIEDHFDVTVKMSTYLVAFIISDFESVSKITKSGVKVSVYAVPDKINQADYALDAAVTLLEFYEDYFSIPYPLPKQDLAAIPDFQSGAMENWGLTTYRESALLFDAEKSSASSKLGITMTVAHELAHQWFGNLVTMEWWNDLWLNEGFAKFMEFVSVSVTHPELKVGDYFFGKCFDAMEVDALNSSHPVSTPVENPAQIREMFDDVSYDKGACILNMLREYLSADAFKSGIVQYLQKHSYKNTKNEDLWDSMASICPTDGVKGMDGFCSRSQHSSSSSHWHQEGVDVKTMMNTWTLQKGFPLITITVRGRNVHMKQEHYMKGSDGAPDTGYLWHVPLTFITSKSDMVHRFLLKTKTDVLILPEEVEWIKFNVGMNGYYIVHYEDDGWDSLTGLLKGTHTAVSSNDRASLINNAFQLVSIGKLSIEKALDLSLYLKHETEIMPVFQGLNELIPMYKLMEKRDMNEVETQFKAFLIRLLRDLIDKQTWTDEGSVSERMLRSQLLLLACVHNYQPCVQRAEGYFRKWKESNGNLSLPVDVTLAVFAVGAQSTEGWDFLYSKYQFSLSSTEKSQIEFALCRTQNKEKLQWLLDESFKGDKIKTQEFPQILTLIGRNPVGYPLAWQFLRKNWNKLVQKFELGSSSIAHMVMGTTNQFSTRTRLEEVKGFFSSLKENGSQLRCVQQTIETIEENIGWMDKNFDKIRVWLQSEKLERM
# Hits are given with their value; i = inactive; ? = inconclusive; nt = not tested or not shown; + = active, no number.
SMILES,PGC1a acetyl inh,INS-1E GSIS act,Ecoli rRNA inh,CaV13 ICDI inh,DENV2 CPE,ERAP1 HTS inh
CN(C)C(=O)c1ccc(-c2ccccc2[C@@H]2[C@H](C#N)N(C(=O)C3CCC3)[C@H]2CO)cc1,i,i,i,nt,i,i
C[C@@H]1CCCCO[C@H](CN(C)S(=O)(=O)c2cn(C)cn2)[C@@H](C)CN([C@H](C)CO)C(=O)c2cc(NC(=O)C3CCCCC3)ccc2O1,nt,i,i,nt,i,i
O=[N+]([O-])c1cccnc1S(=O)(=O)c1ccccc1,nt,129.5,i,i,i,i
O=C(NC1CCCCCC1)c1cc2ccccc2oc1=O,i,i,-24,i,i,i
Cc1ccc2nc(-c3cccc(Br)c3)c(Cc3ccsc3)n2c1,nt,i,i,i,24.4,i
Cc1ccc(C(=O)Nc2ccc(NC(=O)c3cccs3)cc2)cc1[N+](=O)[O-],i,i,i,i,i,i
CSc1cccc(NC(=O)CCNC(=O)c2ccco2)c1,i,i,i,i,i,i
CN(C)C(=O)c1ccc(-c2ccc([C@H]3[C@H](C#N)N(C(=O)C4CCC4)[C@H]3CO)cc2)cc1,i,i,i,nt,i,i
O=C(O)c1ccc(N/N=C/C=C/c2ccc([N+](=O)[O-])o2)cc1,nt,i,-32,i,i,i
COCC(=O)N1CCCCN2[C@H](CO)[C@H](c3ccc(C#Cc4ccc(OC)cc4)cc3)[C@@H]2C1,i,i,i,nt,39,i
OC[C@H]1[C@H](c2ccc(C#Cc3ccccc3)cc2)[C@H]2CN(Cc3cncnc3)CCCCN21,i,i,i,nt,i,i
CCOc1ccc(NCC(=O)c2ccc(C)cc2)cc1,i,i,-33.4,i,i,i
Cc1noc(C)c1NC(=O)N(C)C[C@@H]1OCCCC[C@@H](C)Oc2ccc(NC(=O)c3ccccc3)cc2C(=O)N([C@@H](C)CO)C[C@H]1C,i,i,i,nt,i,i
O=C(O)CC1(CC(=O)NCc2ccc(-c3cccs3)cc2)CCCCC1,i,i,-19.5,i,i,i
CC(C)NC(=O)NCC[C@H]1CC[C@@H](NS(=O)(=O)c2ccc(-c3ccccc3)cc2)[C@@H](CO)O1,i,i,i,nt,i,i
COc1ccc(C2c3ccc(O)cc3Oc3ncn4nc(-c5ccccn5)nc4c32)cc1OC (stereo not drawn),i,nt,i,i,i,i
CC(/C=N/NC(=O)c1cccc([N+](=O)[O-])c1)=C\c1ccccc1,i,49.5,nt,i,nt,nt
Cc1cc(C)cc(NC(=S)N2CCN(c3ccccn3)CC2)c1,i,i,-21.9,i,i,nt
CCOc1ccc(C(=O)Nc2ccc(NC(=O)c3cccs3)cc2)cc1[N+](=O)[O-],i,103.6,nt,i,nt,nt
COc1ccc(-c2csc(NC(=O)Nc3ccccc3)n2)cc1,nt,i,i,i,i,i
Cc1c(C(=O)Nc2ccc(C(=O)Nc3ccccc3)cc2)cccc1[N+](=O)[O-],i,i,i,i,25.9,i
NC(c1csc(NC(=O)Nc2ccccc2)n1)C1CCCCC1 (stereo not drawn),i,i,i,i,i,i
O=C(C[C@H]1C[C@@H]2c3cc(NC(=O)Nc4ccccc4F)ccc3O[C@@H]2[C@@H](CO)O1)NCC(F)(F)F,i,i,i,nt,i,i
C[C@@H]1CN([C@H](C)CO)C(=O)c2cccc(NC(=O)C3CCCCC3)c2O[C@H]1CN(C)Cc1ccc(-c2ccccc2)cc1,i,i,i,nt,nt,nt
CCc1cc(Cn2nc(-c3ccccc3C)cc2C(=O)O)on1,nt,i,i,i,25,i
C[C@H]1CN([C@@H](C)CO)C(=O)c2cccc(NS(=O)(=O)c3cccs3)c2O[C@H]1CN(C)Cc1ccncc1,i,i,i,nt,i,i
O=C(C[C@H]1CC[C@H]2[C@@H](COC[C@@H](O)CN2CC2CCCCC2)O1)NCC1CC1,i,i,i,nt,27.2,i

# Screens as filed in PubChem.
